This note sets out measurements from PubChem BioAssay (Tox21).

Test [1] can be described thus: qHTS assay to test for compound auto fluorescence at 535 nm (green) in HEK293 cells (AID 720680). Background: qHTS replaces the single test concentration by a dilution series.
Test [2] in a line: qHTS assay to test for compound auto fluorescence at 460 nm (blue) in HEK293 cell free culture (AID 720681). In short, it runs like this: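 Test compounds were pinned into cell-free culture medium (DMEM with 10% FBS) and fluorescence was read directly at Ex/Em 405/460 nm. Signals were expressed as fluorescence equivalents of triamterene, with DMSO vehicle as control.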
Test [3] is described as follows: qHTS assay to test for compound auto fluorescence at 535 nm (green) in HEK293 cell free culture (AID 720682). In short, it runs like this: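 Compounds were pin-transferred into cell-free DMEM with 10% FBS, and green fluorescence was read at excitation 485 nm and emission 535 nm. Intensities were expressed as fluorescein-equivalent values.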
Test [4] in a line: qHTS assay to test for compound auto fluorescence at 590 nm (red) in HEK293 cell free culture (AID 720683). In short, it runs like this: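 Tox21 10K library compounds were pinned into cell-free DMEM with 10% FBS and fluorescence was read at excitation 540 nm. Activity is expressed as Rose Bengal sodium equivalency.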
The nature of test [5]: qHTS assay to test for compound auto fluorescence at 590 nm (red) in HepG2 cell free culture (AID 720684). In short, it runs like this: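 Ex 540 / Em 590 nm read of compound in cell-free MEM (10% FBS). Rose Bengal sodium reference.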
Test [6] is described as follows: qHTS assay to test for compound auto fluorescence at 535 nm (green) in HepG2 cell free culture (AID 720686).
Test [7] in a line: qHTS assay to test for compound auto fluorescence at 460 nm (blue) in HepG2 cells (AID 720687). The method in brief:
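Cells (2,000/well in MEM with 10% FBS) attached overnight at 37 C, then were exposed to compound or DMSO for 1 hr at 37 C, 5% CO2. Fluorescence read at Ex/Em 405/460 nm, expressed as triamterene-equivalent signal.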

The target in test [8] is Glucocorticoid receptor (Homo sapiens) (UniProt P04150). Put plainly: qHTS assay to identify small molecule agonists of the glucocorticoid receptor (GR) signaling pathway (AID 720691; active = well fitted activation curve with a large enough effect in the signal ratio in the repeat runs, not every such curve was filed as active; the % refers to the signal ratio; note: potency is the fitted concentration of half-maximal effect). In short, it runs like this:
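Compounds in DMSO, alongside positive controls, were added to GR-bla HeLa reporter cells and incubated 18 h at 37 C; GRE-driven beta-lactamase was detected by fluorescence after 2 h with FRET substrate at room temperature.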

For test [9] the target is unchanged. Description: qHTS assay to identify small molecule antagonists of the glucocorticoid receptor (GR) signaling pathway (AID 720692; active = well fitted inhibition curve with a large enough effect in the signal ratio in the repeat runs, not every such curve was filed as active; the % refers to the signal ratio; note: potency is the fitted concentration of half-maximal effect). In short, it runs like this:
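In a 1536-well cell format, compounds were added 4 h after seeding GR-bla HeLa cells, together with dexamethasone at 5 nM final; reporter activity was measured by FRET-substrate fluorescence following 18 h at 37 C.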

Test [10] is described as follows: qHTS assay to test for compound auto fluorescence at 460 nm (blue) in HepG2 cell free culture (AID 720685). In short, it runs like this:
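Cell-free plates of MEM plus 10% FBS received 23 nL compound or DMSO vehicle; blue-channel (405/460 nm) intensity scored against triamterene as reference fluorophore.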

Unmarked numbers belong to inactive results. Results filed as inconclusive are left out. Activity calls are given as the source filed them. Unless noted, calls come from the whole dose curve; as a rule, active = well fitted curve in the direction sought with a large enough effect in the repeat runs; inconclusive = weak or mixed curves; inactive = flat fitted curve, though single readings scatter.
% is set by controls: 0 for no effect and ±100 for the full control effect.

Glucocorticoid receptor (Homo sapiens), sequence (P04150 whole entry, looked up): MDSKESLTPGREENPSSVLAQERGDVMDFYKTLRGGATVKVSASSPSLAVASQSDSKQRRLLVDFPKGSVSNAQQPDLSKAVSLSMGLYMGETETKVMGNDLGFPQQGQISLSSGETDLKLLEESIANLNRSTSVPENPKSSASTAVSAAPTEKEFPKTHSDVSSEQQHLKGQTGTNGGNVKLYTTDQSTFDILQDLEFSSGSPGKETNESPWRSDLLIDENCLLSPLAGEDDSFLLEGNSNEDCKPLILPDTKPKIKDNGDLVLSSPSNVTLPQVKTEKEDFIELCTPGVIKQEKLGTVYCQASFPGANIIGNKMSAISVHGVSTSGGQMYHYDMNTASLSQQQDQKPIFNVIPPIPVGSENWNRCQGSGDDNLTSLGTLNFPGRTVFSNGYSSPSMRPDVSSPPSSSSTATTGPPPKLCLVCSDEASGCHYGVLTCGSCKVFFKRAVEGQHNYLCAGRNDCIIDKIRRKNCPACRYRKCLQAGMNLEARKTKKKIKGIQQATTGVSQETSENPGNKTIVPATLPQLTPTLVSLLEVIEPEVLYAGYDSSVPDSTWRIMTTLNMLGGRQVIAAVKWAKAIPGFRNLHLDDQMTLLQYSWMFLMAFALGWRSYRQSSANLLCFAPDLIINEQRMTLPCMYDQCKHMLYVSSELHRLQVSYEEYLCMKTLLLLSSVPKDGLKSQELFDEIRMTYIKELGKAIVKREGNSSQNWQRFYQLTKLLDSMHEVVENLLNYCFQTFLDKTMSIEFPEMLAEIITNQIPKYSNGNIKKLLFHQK

With `CN(C)C(=O)Oc1ccc[n+](C)c1`, the compound was classed as inactive in test [1], in [2], in test [3], in test [4], in test [5] and in test [6]. For the same compound, the call in [7] was inactive. The Potency in test [8] was 26.8 µM (active). Further, in test [9], the Potency entry was “inactive”.

On to `O=C(c1ccccc1O)c1ccccc1O`, for which the call in test [1], in [2], in test [3], in [4], in test [5] and in [6] was inactive. Also, the call in test [7] was inactive. Besides, the Potency result in test [9] is “inactive”.

On to `C=COCC1CCC(COC=C)CC1` (stereo not drawn), for which the call in test [1], in test [2], in test [3], in [4], in [5] and in test [6] was inactive. In addition, in test [7], the compound was called inactive. Further, the Potency entry in test [8] is “inactive”.

For the compound `O=C(O)c1cn(C2CC2)c2cc(N3CCNCC3)c(F)cc2c1=O`, in test [1], the fluorescence, % of fluorescein was -0.0935% [at 18.6 µM]. For the same compound, the figures for the fluorescence, % of fluorescent control in test [2], in [4] and in test [7] were -0.0136% [at 18.6 µM], -0.102% [at 18.6 µM] and -0.0408% [at 18.6 µM], respectively. In addition, the activity change in [3] is 0.0246% [at 18.6 µM]. Also, the fluorescence, % of Rose Bengal in [5] was 0.543% [at 18.6 µM]. Moreover, in [6], the fluorescence, % of fluorescein control was 0.0355% [at 18.6 µM]. Besides, the Potency entry in [8] and in test [9] was “inactive” in each case.

Turning to `CC1=NN(c2cc(S(=O)(=O)O)ccc2Cl)C(=O)C1N=Nc1ccccc1` (stereo not drawn), the compound was called inactive in test [1], in test [2], in test [3], in test [4], in test [5] and in [6]. In addition, the call in [7] was inactive. Moreover, the Potency result in test [8] and in test [9] was “inactive” in each case.

For `CC(=O)O[C@@]12CO[C@@H]1C[C@H](O)[C@@]1(C)C(=O)[C@H](O)C3=C(C)[C@@H](OC(=O)[C@H](O)[C@@H](NC(=O)OC(C)(C)C)c4ccccc4)C[C@@](O)([C@@H](OC(=O)c4ccccc4)[C@H]21)C3(C)C`, the outcome in test [1], in test [2], in test [3], in test [4], in [5] and in [6] was inactive. For the same compound, the call in test [7] was inactive. Also, the Potency result in [8] is “inactive”. Also, the Potency in test [9] is 10.7 µM (active).

Take `Cc1ccc(C(=O)Nc2ccc(S(=O)(=O)O)c3cc(S(=O)(=O)O)cc(S(=O)(=O)O)c23)cc1NC(=O)c1cccc(NC(=O)Nc2cccc(C(=O)Nc3cc(C(=O)Nc4ccc(S(=O)(=O)O)c5cc(S(=O)(=O)O)cc(S(=O)(=O)O)c45)ccc3C)c2)c1`: the compound was classed as inactive in test [1], in test [2], in [3], in test [4], in test [5] and in [6]. Further, the compound was called inactive in [7]. Further, the Potency result in [8] and in test [9] was “inactive” throughout.

In the case of `C=CC(=O)OCCCl`, the compound was classed as inactive in [1], in [2], in test [4], in test [5], in test [10] and in test [6]. For the same compound, the outcome in [7] was inactive.

As for `CC(C)(C)C(=O)c1ccccc1`, the result in test [1], in test [2], in test [3], in test [4], in test [5] and in [6] was inactive. The call in test [7] was inactive. Besides, the Potency entry in test [8] and in [9] was “inactive” in each case.

Turning to `CC[N+](CC)(CC(=O)Nc1c(C)cccc1C)Cc1ccccc1` (tested in a mixture with another compound), the result in test [1], in [2], in test [3], in test [4], in [5] and in test [6] was inactive. Also, in [7], the result was inactive.

Consider `COc1cccc(OC)c1C(=O)N[C@@H]1C(=O)N2[C@@H]1SC(C)(C)[C@@H]2C(=O)O`, for which the compound was called inactive in test [1], in test [2], in test [3], in test [4], in test [5] and in test [6]. The compound was classed as inactive in test [7]. Also, the Potency result in test [8] and in [9] was “inactive” throughout.

Take `CCN(CC#N)c1cccc(C)c1`: the result in [1], in [2], in test [3], in test [4], in test [5] and in test [6] was inactive. For the same compound, in [7], the result was inactive.

In the case of `CC(C)C1CCC(O)CC1` (stereo not drawn), the compound was called inactive in test [1], in test [2], in test [3], in [4], in [5] and in test [6]. Further, the result in [7] was inactive. Moreover, the Potency entry in test [8] and in test [9] was “inactive” each time.

Turning to `O=S(=O)(O)c1cccc(S(=O)(=O)O)c1`, the call in test [1], in test [2], in test [4], in [5], in [6] and in [7] was inactive.

As for `C=COC(=O)C(C)(CC)CCC(C)C` (stereo not drawn), the call in test [1], in test [2], in test [4], in [5], in test [10] and in [6] was inactive. In test [7], the call was inactive. Further, in test [8], the Potency entry was “inactive”.

`CO/N=C(\C(=O)N[C@@H]1C(=O)N2C(C(=O)O)=C(CSc3nc(=O)c(O)nn3C)CS[C@H]12)c1csc(N)n1`: the compound was called inactive in [1], in [2], in test [4], in test [5], in test [10] and in test [6]. Moreover, the outcome in [7] was inactive. Further, the Potency entry in test [8] and in test [9] was “inactive” throughout.

In the case of `Cc1ccc(-c2ncc(Cl)cc2-c2ccc(S(C)(=O)=O)cc2)cn1`, the outcome in test [1], in test [2], in [4], in [5], in test [10] and in [6] was inactive. For the same compound, in test [7], the call was inactive.

Regarding `COc1cc(C(=O)NCc2ccc(OCCN(C)C)cc2)cc(OC)c1OC`, the fluorescence, % of fluorescein in test [1] was -0.015% [at 18.6 µM]. The fluorescence, % of fluorescent control is -0.119% [at 18.6 µM] in test [2], 0.0108% [at 18.6 µM] in test [4], -0.0208% [at 18.6 µM] in [10] and 0.157% [at 18.6 µM] in test [7]. Also, the fluorescence, % of Rose Bengal in test [5] was -0.58% [at 18.6 µM]. In addition, the fluorescence, % of fluorescein control in [6] was 0.123% [at 18.6 µM]. The Potency entry in test [8] was “inactive”.

Consider `Clc1cc(Cl)cc(Cl)c1`, for which the compound was classed as inactive in test [1], in test [2], in test [4], in [5], in [10] and in [6]. Also, the result in test [7] was inactive. The Potency result in [8] and in test [9] was “inactive” throughout.

`C[N+](C)(C)CCCCCCCCCC[N+](C)(C)C`: the result in test [1], in [2], in test [4], in [5], in test [10] and in [6] was inactive. Also, in [7], the call was inactive. In addition, in test [8], the Potency entry is “inactive”.

Consider `c1ccc(CCc2ccccc2)cc1`, for which the call in test [1], in [2], in [4], in test [5], in [10] and in [6] was inactive. Also, the result in [7] was inactive.

As to `CCOC(=O)COC(=O)c1ccccc1C(=O)OCC`, the result in [1], in test [2], in [4], in test [5], in test [10] and in test [6] was inactive. Further, the outcome in test [7] was inactive. Moreover, the Potency entry in test [8] and in test [9] was “inactive” each time.

As to `FB(F)F`, the result in test [1], in test [2], in test [4], in [5], in [10] and in [6] was inactive. Moreover, the compound was called inactive in [7]. In addition, the Potency entry in [8] and in [9] was “inactive” throughout.

Turning to `O=CN(CCO)CCO`, the outcome in [1], in [2], in [4], in test [5], in [10] and in test [6] was inactive. For the same compound, in [7], the result was inactive. For the same compound, in test [8], the Potency result was “inactive”.

As for `CCCCS(=O)(=O)N[C@@H](Cc1ccc(OCCCCC2CCNCC2)cc1)C(=O)O`, the compound was classed as inactive in test [1], in [2], in [4], in [5], in test [6] and in test [7].
